The values below come from PubChem BioAssay (EPA / NIEHS).

A short description of assay [1]: TOX21_p53_BLA_p2_viability: Viability Assessment in the Tox21 HCT-116 p53 Agonism Beta-lactamase Assay, Phase 2 (AID 2283591; active = hit-call score of the fitted dose curve at least 0.9, where 1 is the maximum;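 note: compound exposure lasted 16 h at 37 °C; actives lower the ATP signal meaning cytotoxicity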). The procedure, abridged: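 HCT-116 p53-bla cells (4000/well) rested 5 h at 37C, then received compounds in DMSO (217-fold dilution) for 16 h at 37C, 5% CO2. After the CCF4 read, CellTiter-Glo was added; ATP luminescence was read after 30 min at room temperature.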

Assay [2] deals with Cellular tumor antigen p53 (Homo sapiens) (UniProt P04637). Briefly: TOX21_p53_BLA_p2_ratio: Tox21 HCT-116 p53 Agonism Beta-lactamase Assay, Ratio, Phase 2 (AID 2283592; active = hit-call score of the fitted dose curve at least 0.9, where 1 is the maximum). In short, it runs like this:
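HCT116 p53-bla; 4000 cells/well; 5 h pre-incubation; cpd in DMSO, 217-fold dilution; 16 h 37C/5% CO2; CCF4-AM 2 h RT; Ex 405, Em 460/530 ratio; DMSO = baseline; positive fitting direction.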

A short description of assay [3]: TOX21_p53_BLA_p3_viability: Viability Assessment in the Tox21 HCT-116 p53 Agonism Beta-lactamase Assay, Phase 3 (AID 2283593; active = hit-call score of the fitted dose curve at least 0.9, where 1 is the maximum;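 note: cells exposed to compound for 16 h before reading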). The procedure, abridged: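 HCT-116 cells (4000/well) rested 5 h at 37C, then got DMSO compounds by pin tool (217-fold dilution) for 16 h at 37C, 5% CO2. After the bla read, CellTiter-Glo was added and luminescence read at 30 min, room temperature.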

Assay [4] has as its target Cellular tumor antigen p53 (Homo sapiens) (UniProt P04637). The assay is described as follows: TOX21_p53_BLA_p3_ratio: Tox21 HCT-116 p53 Agonism Beta-lactamase Assay, Ratio, Phase 3 (AID 2283596; active = hit-call score of the fitted dose curve at least 0.9, where 1 is the maximum). The procedure, abridged:
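HCT116 p53-bla cells (4000/well) given compound in DMSO (217-fold dilution) after 5 h, incubated 16 h at 37C. CCF4-AM substrate 2 h at room temperature; 460/530 nm emission ratio, gain fitted against DMSO.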

Assay [5] is described as follows: TOX21_p53_BLA_p4_viability: Viability Assessment in the Tox21 HCT-116 p53 Agonism Beta-lactamase Assay, Phase 4 (AID 2283597; active = hit-call score of the fitted dose curve at least 0.9, where 1 is the maximum;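 note: hits lower the luminescence signal meaning cytotoxicity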). The procedure, abridged:
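Cells plated, 5 h pre-incubation; DMSO compounds pinned (217-fold dilution); 16 h, 37C/5% CO2; CCF4-AM 2 h RT; CellTiter-Glo 30 min RT; luminescence read.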

Assay [6] has as its target Cellular tumor antigen p53 (Homo sapiens) (UniProt P04637). The assay is described as follows: TOX21_p53_BLA_p5_ratio: Tox21 HCT-116 p53 Agonism Beta-lactamase Assay, Ratio, Phase 5 (AID 2283599; active = hit-call score of the fitted dose curve at least 0.9, where 1 is the maximum). The procedure, abridged:
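HCT-116 cells carrying a p53-inducible beta-lactamase reporter were seeded at 4000 cells/well and dosed after 5 h with compound in DMSO (217-fold dilution). After 16 h at 37C, CCF4-AM substrate was added for 2 h, and the 460/530 nm emission ratio was scored as gain-of-signal versus DMSO.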

A short description of assay [7]: TOX21_p53_BLA_p5_viability: Viability Assessment in the Tox21 HCT-116 p53 Agonism Beta-lactamase Assay, Phase 5 (AID 2283600; active = hit-call score of the fitted dose curve at least 0.9, where 1 is the maximum). The procedure, abridged: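 4000 cells/well; 5 h pre-incubation; DMSO compounds pin-transferred, 217-fold dilution; 16 h, 37C/5% CO2; CCF4-AM 2 h RT; CellTiter-Glo 30 min RT; luminescence.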
The target in assay [8] is Cellular tumor antigen p53 (Homo sapiens) (UniProt P04637). The assay is described as follows: TOX21_p53_BLA_p4_ratio: Tox21 HCT-116 p53 Agonism Beta-lactamase Assay, Ratio, Phase 4 (AID 2283601; active = hit-call score of the fitted dose curve at least 0.9, where 1 is the maximum). The procedure, abridged: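 HCT116 cells carrying an inducible beta-lactamase reporter were plated at 4000 cells/well, rested 5 h, then exposed to compounds in DMSO (217-fold dilution) for 16 h at 37C. CCF4-AM substrate was loaded 2 h at room temperature; 460/530 nm emission ratio scored gain-of-signal versus DMSO.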
Sequence of Cellular tumor antigen p53 (Homo sapiens) (P04637 whole entry, looked up): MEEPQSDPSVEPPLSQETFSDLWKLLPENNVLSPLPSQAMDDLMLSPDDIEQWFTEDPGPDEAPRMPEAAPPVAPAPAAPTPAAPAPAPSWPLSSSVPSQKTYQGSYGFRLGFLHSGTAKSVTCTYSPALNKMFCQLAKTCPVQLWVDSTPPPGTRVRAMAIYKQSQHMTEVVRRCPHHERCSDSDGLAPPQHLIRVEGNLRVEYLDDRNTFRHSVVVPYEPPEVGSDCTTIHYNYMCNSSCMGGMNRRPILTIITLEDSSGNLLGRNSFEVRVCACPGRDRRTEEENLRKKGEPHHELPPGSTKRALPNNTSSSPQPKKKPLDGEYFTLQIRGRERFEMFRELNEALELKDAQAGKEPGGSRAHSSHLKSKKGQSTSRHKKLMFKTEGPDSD

Assay [9] can be described thus: CCTE_Shafer_MEA_dev_firing_rate_mean: CCTE's Neural Network Formation Assay for Mean Firing Rate, Shafer Lab (AID 2284031).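 Note: curve fitted for loss of firing so AC50 reflects decreased mean firing rate.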 In short, it runs like this: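 Rat primary cortical neurons were seeded on multielectrode arrays and treated from plating through day 12, with redosing at each feed. Spontaneous spiking was recorded four times; mean firing rate AUC was fitted downward against DMSO.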

The nature of assay [10]: CCTE_Shafer_MEA_dev_per_burst_spike_percent: CCTE's Neural Network Formation Assay for Percent of Spikes in a Burst, Shafer Lab (AID 2284032).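 Note: fitted as a decrease in burst spike percentage below DMSO baseline.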 In short, it runs like this: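 Rat primary cortical neurons on 16-electrode MEA wells, dosed from plating day 0 for 12 days with renewal on DIV 5 and 9; spikes-in-bursts percentage averaged over bursting electrodes, collapsed as AUC across days 5, 7, 9, 12; loss direction versus DMSO.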

Assay [11] can be described thus: CCTE_Shafer_MEA_dev_active_electrodes_number: CCTE's Neural Network Formation Assay for Number of Active Electrodes, Shafer Lab (AID 2284040; active = hit-call score of the fitted dose curve at least 0.9, where 1 is the maximum;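 note: potency for loss of active electrodes versus DMSO so lower counts are hits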). In short, it runs like this:
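Primary rat cortical neurons on 16-electrode MEA wells, exposed from day 0 through day 12 with compound renewed at DIV 5 and 9 feeds. Active electrodes (mean firing ≥5 spikes/min) counted at DIV 5, 7, 9, 12; trapezoidal AUC across days, loss-of-signal versus DMSO.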

Assay [12] in a line: CCTE_Shafer_MEA_dev_burst_rate: CCTE's Neural Network Formation Assay for Burst Rate, Shafer Lab (AID 2284042).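 Note: potency for loss of burst rate below DMSO control.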 The procedure, abridged: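 Cells plated, treated day 0; recorded DIV 5, 7, 9, 12; fed and re-treated DIV 5, 9. Endpoint: bursts per recording time, active-electrode well mean, trapezoidal AUC, fitted in decreasing direction against DMSO baseline.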
Assay [13] is described as follows: CCTE_Shafer_MEA_dev_bursting_electrodes_number: CCTE's Neural Network Formation Assay for Number of Bursting Electrodes, Shafer Lab (AID 2284043; active = hit-call score of the fitted dose curve at least 0.9, where 1 is the maximum;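 note: potency is for loss of bursting electrodes relative to DMSO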). In short, it runs like this: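 Primary rat cortical neurons were cultured on PEI-coated 48-well MEA plates (16 electrodes/well) and exposed from plating through day 12, with compound renewed at feeds on DIV 5 and 9. Electrodes bursting ≥1 per 2 min were counted on DIV 5, 7, 9, 12; trapezoidal AUC taken.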

Assay [14] is described as follows: CCTE_Shafer_MEA_dev_per_burst_interspike_interval: CCTE's Neural Network Formation Assay for Burst Interspike Interval, Shafer Lab (AID 2284044).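 Note: mean spike spacing inside bursts as AUC over recordings on days 5 7 9 12; potency for a decrease of within-burst interspike interval below DMSO level.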 In short, it runs like this:
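Neurons from rat cortex plated onto PEI-coated MEA wells with laminin […] at 1.5 x 10^5 cells/well, then treated from day 0. Media and compound fully replaced on DIV 5 and 9. Extracellular spontaneous firing recorded four times; interspike interval per burst summarised as AUC.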

Assay [15] is described as follows: CCTE_Shafer_MEA_dev_burst_duration_mean: CCTE's Neural Network Formation Assay for Mean Burst Duration, Shafer Lab (AID 2284045).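 Note: curve fitted for loss meaning shorter burst duration than DMSO.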 In short, it runs like this: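 Primary rat cortical neurons on PEI-coated 16-electrode MEA wells, exposed from plating through day 12 with compound renewed at DIV 5 and 9; spontaneous activity recorded days 5, 7, 9, 12. Well-mean burst duration collapsed as trapezoidal AUC, fitted for loss versus DMSO.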

The nature of assay [16]: CCTE_Shafer_MEA_dev_interburst_interval_mean: CCTE's Neural Network Formation Assay for Mean Interburst Interval, Shafer Lab (AID 2284046).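 Note: curve fitted for decrease in interburst interval relative to DMSO.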 The procedure, abridged: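 Developing rat cortical networks on 48-well MEAs receive compound from the day of plating. Burst intervals from each active electrode are averaged per well, and AUC over the recording days is fitted in the negative direction against DMSO.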

Assay [17] can be described thus: CCTE_Shafer_MEA_dev_inter_network_spike_interval_mean: CCTE's Neural Network Formation Assay for Mean Inter-network Spike Interval, Shafer Lab (AID 2284047).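 Note: potency for a decrease in mean inter-network spike interval below DMSO.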 In short, it runs like this:
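Rat cortical cultures, 1.5 x 10^5 cells/well on 48-well MEA plates; continuous exposure days 0–12, medium and compound refreshed DIV 5, 9. Mean time between consecutive network-spike peaks; AUC across DIV 5/7/9/12; DMSO baseline, negative fitting direction.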

The nature of assay [18]: CCTE_Shafer_MEA_dev_network_spike_number: CCTE's Neural Network Formation Assay for Number of Network Spikes, Shafer Lab (AID 2284048).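 Note: synchronized bursts across electrodes counted on days 5 7 9 12 and integrated as AUC; fit as a loss of signal meaning fewer network spikes than DMSO.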 The procedure, abridged: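 Primary rat cortical neurons were seeded at 1.5 x 10^5 cells/well on PEI-coated 16-electrode MEA wells with laminin, exposed from plating day 0, compound renewed at DIV 5 and 9. Network spikes were recorded on days 5, 7, 9, 12 and summarized as trapezoidal AUC versus DMSO.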

The nature of assay [19]: CCTE_Shafer_MEA_dev_network_spike_peak: CCTE's Neural Network Formation Assay for Mean Number of Electrodes in Network Spike, Shafer Lab (AID 2284049).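 Note: fitted for loss of signal meaning fewer electrodes in network spikes than DMSO.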 The procedure, abridged: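 Continuous 12-day exposure of rat cortical cultures, starting at plating, on MEA plates. Endpoint: electrodes participating in network-spike peaks, AUC across DIV 5–12, DMSO as negative control.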

Assay [20] can be described thus: CCTE_Shafer_MEA_dev_spike_duration_mean: CCTE's Neural Network Formation Assay for Mean Spike Duration, Shafer Lab (AID 2284051).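 Note: mean network spike duration pooled as area under curve over DIV 5 to 12 recordings; potency for a decrease in mean network spike duration versus DMSO.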 In short, it runs like this:
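Readout is the average length of network spikes, clustered firing across electrodes, summed over DIV 5, 7, 9 and 12 as area under the curve. Neurons from rat cortex developed networks on MEA plates under continuous 12-day exposure.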

Assay [21] can be described thus: CCTE_Shafer_MEA_dev_network_spike_duration_std: CCTE's Neural Network Formation Assay for Standard Deviation of Network Spike Duration, Shafer Lab (AID 2284052).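 Note: area under curve of spike duration SD across recording days 5 to 12; hits are decreases in network spike duration SD versus DMSO vehicle.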 The procedure, abridged:
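Read-out is the trapezoidal area-under-the-curve across recordings made on days 5, 7, 9 and 12, fitted in the negative direction against DMSO baseline. Neurons were primary rat cortical cells treated from day 0, with treatment renewed at each feed.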

Records with an inconclusive call do not appear. Active and inactive are the calls of the source. Rule for the calls, unless noted: active = hit-call score of the fitted dose curve at least 0.9, where 1 is the maximum; inactive = score below 0.9.

What is called AC50 is the midpoint of the concentration-response curve, whichever way the signal moves.

Take `CCC[CH2][Sn]([CH2]CCC)([CH2]CCC)[O][Sn]([CH2]CCC)([CH2]CCC)[CH2]CCC`: the AC50 is 0.708 µM (active) in [1]; 0.236 µM (active) in [3]; 0.348 µM (active) in [4]; 0.668 µM (active) in assay [5]; 2.03 µM (active) in assay [6]; 1.37 µM (active) in assay [7]. The AC50 in assay [8] was 2.22 µM (active); in [9], 0.0245 µM (active); in assay [10] it was 0.0342 µM (active); in assay [11], 0.0429 µM (active); in [12] it was 0.0291 µM (active); in assay [13] it was 0.0378 µM (active). Also, the AC50 in [14] is 0.0768 µM (active); in assay [15] it was 0.034 µM (active); in assay [16], 0.0762 µM (active); in assay [17] it was 0.0315 µM (active); in assay [18] it was 0.0564 µM (active); in assay [19], 0.0457 µM (active). Moreover, the AC50 is 0.0308 µM (active) in [20] and 0.0312 µM (active) in assay [21]. Besides, in assay [2], the result was inactive.
